In ChEMBL document CHEMBL4513141, “CO-ADD screening of NIH (USA) - Clinical Collection” (2021):
Results with a measured potency or affinity are listed apart.

What follows are compounds tested on Staphylococcus aureus. Conditions: Concentration 20 uM; ASSAY_TEST Inhibition of Bacterial Growth; detection method Absorption (OD600); MEDIA CAMHB; plate type 384well; NBS; CORNING #3640; time 18 hr.
In the case of `CC(=O)OCC(=O)C12OC3(CCCC3)OC1CC1C3CCC4=CC(=O)C=CC4(C)C3(F)C(O)CC12C` (stereo unspecified), the Inhibition is reported as 19.97%.
In the case of `O=c1c(O[C@@H]2O[C@H](CO)[C@H](O)[C@H](O)[C@H]2O)c(-c2ccc(O)c(O)c2)oc2cc(O)cc(O)c12` [HYPEROSIDE], the Inhibition is reported as 7.34%.
`Cc1nc(=O)c2cc(CN(C)c3ccc(C(=O)N[C@@H](CCC(=O)O)C(=O)O)s3)ccc2[nH]1` [RALTITREXED] showed an Inhibition of 9.09%.
Work on `CCCc1cc(=O)[nH]c(=S)[nH]1` [PROPYLTHIOURACIL] yielded an Inhibition of 17.4%.
`C[C@]12CC[C@@H]3c4ccc(O)cc4CC[C@H]3[C@@H]1CC[C@@H]2O` [ESTRADIOL] showed an Inhibition of 2.2%.
In the case of `COc1cc(N)c(Cl)cc1C(=O)N[C@@H]1CCN(CCCOc2ccc(F)cc2)C[C@@H]1OC.O` [(R,S)-CISAPRIDE MONOHYDRATE], the Inhibition is reported as 10.08%.
`N[C@@H]1CONC1=O` [CYCLOSERINE] showed an Inhibition of 14.71%.
Compound `CC(=O)O[C@]1(C(C)=O)CC[C@H]2[C@@H]3C[C@H](C)C4=CC(=O)CC[C@]4(C)[C@H]3CC[C@@]21C` [MEDROXYPROGESTERONE ACETATE] has an Inhibition of 10.39%.
In the case of `CCN(CC)CCOc1ccc(C(=C(Cl)c2ccccc2)c2ccccc2)cc1.O=C(O)CC(O)(CC(=O)O)C(=O)O` [CLOMIPHENE CITRATE], the Inhibition is reported as 43.2%.
Compound `CN1CCN(C2=Nc3ccccc3Oc3ccc(Cl)cc32)CC1.O=C(O)CCC(=O)O` [LOXAPINE SUCCINATE] has an Inhibition of 9.14%.
`Cc1ncc([N+](=O)[O-])n1CC(C)O` (stereo unspecified) [SECNIDAZOLE] was tested, and the Inhibition was 11.92%.
Compound `COc1cc(C(=O)NC2CCCNC2)cc(OC)c1OC` (stereo unspecified) [TROXIPIDE] has an Inhibition of 21.18%.
Work on `Cc1ccc(O)c([C@H](CCN(C(C)C)C(C)C)c2ccccc2)c1.O=C(O)C(O)C(O)C(=O)O` [TOLTERODINE TARTRATE] yielded an Inhibition of -0.49%.
In the case of `COc1cc(C[C@@H](CO)[C@H](CO)Cc2ccc(O)c(OC)c2)ccc1O` [(+)-SECOISOLARICIRESINOL], the Inhibition is reported as 14.2%.
`CC(C)[C@H](N)C(=O)OCCOCn1cnc2c(=O)nc(N)[nH]c21.Cl` [VALACYCLOVIR HYDROCHLORIDE] gave an Inhibition of 12.39%.
With `CC(=O)CCCCn1c(=O)c2c(ncn2C)n(C)c1=O` [PENTOXIFYLLINE] the Inhibition was 15.42%.
In the case of `C#C[C@]1(O)CC[C@H]2[C@@H]3[C@H](C)CC4=C(CCC(=O)C4)[C@H]3CC[C@@]21C` [TIBOLONE], the Inhibition is reported as 12.93%.
Work on `NNCCc1ccccc1.O=S(=O)(O)O` [PHENELZINE SULFATE] yielded an Inhibition of -0.33%.
For `O=C(O)COCCN1CCN([C@H](c2ccccc2)c2ccc(Cl)cc2)CC1` [LEVOCETIRIZINE], the Inhibition was 11.65%.
`COc1cc2nc(N(C)CCCNC(=O)C3CCCO3)nc(N)c2cc1OC` (stereo unspecified) [ALFUZOSIN] gave an Inhibition of 6%.
`CCN(CC)C(=O)[C@]1(c2ccccc2)C[C@@H]1CN.Cl` [1R,2S-MILNACIPRAN HYDROCHLORIDE] gave an Inhibition of 5.25%.
With `COC(=O)C1=C(C)NC(C)=C(C(=O)OCCN(C)Cc2ccccc2)C1c1cccc([N+](=O)[O-])c1.Cl` (stereo unspecified) [NICARDIPINE HYDROCHLORIDE] the Inhibition was -1.65%.
Compound `CO[C@H]1O[C@@H]2O[C@@]3(C)CC[C@H]4[C@H](C)CC[C@@H]([C@H]1C)[C@@]24OO3` has an Inhibition of 8.78%.
Compound `O=C1C(CC[S+]([O-])c2ccccc2)C(=O)N(c2ccccc2)N1c1ccccc1` (stereo unspecified) [SULFINPYRAZONE] has an Inhibition of 18.52%.
`CC12CCC(=O)C=C1CCC1C2CCC2(C)C1CCC2(O)C(=O)CO` (stereo unspecified) gave an Inhibition of 8.54%.
Compound `CC(CCCCC(=O)Nc1ccc(C(F)(F)F)cc1)NCCc1c[nH]cn1.O=C(O)/C=C\C(=O)O.O=C(O)/C=C\C(=O)O` (stereo unspecified) has an Inhibition of 7.23%.
`CC(C)(C)NC(=O)[C@H]1CC[C@H]2[C@@H]3CC[C@H]4NC(=O)C=C[C@]4(C)[C@H]3CC[C@]12C` [FINASTERIDE] was tested, and the Inhibition was -0.3%.
For `Nc1ncnc2c1ncn2[C@@H]1O[C@H](CO)C[C@@H]1O.O`, the Inhibition was 7.37%.
Work on `CC(C[N+](C)(C)C)OC(N)=O.[Cl-]` (stereo unspecified) [BETHANECHOL CHLORIDE] yielded an Inhibition of 5.38%.
In the case of `CCCNCC(O)COc1ccccc1C(=O)CCc1ccccc1` (stereo unspecified) [PROPAFENONE], the Inhibition is reported as 9.33%.
Work on `Nc1nc(O)c2ncn(CCC(CO)CO)c2n1` [PENCICLOVIR] yielded an Inhibition of 6.12%.
With `CCN(CC)CCNC(=O)c1cc(Cl)c(N)cc1OC.Cl` the Inhibition was 7.88%.
In the case of `CC1CNc2c(cccc2S(=O)(=O)N[C@@H](CCCNC(=N)N)C(=O)N2CC[C@@H](C)C[C@@H]2C(=O)O)C1` (stereo partly specified) [ARGATROBAN], the Inhibition is reported as 5.54%.
For `Nc1nc(=O)c2nc(CNc3ccc(C(=O)N[C@@H](CCC(=O)O)C(=O)O)cc3)cnc2[nH]1` [FOLIC ACID], the Inhibition was 10.57%.
With `CCN(CC)CCOC(=O)C1(C2CCCCC2)CCCCC1.Cl` [DICYCLOMINE HYDROCHLORIDE] the Inhibition was 8.61%.
Work on `CC(C)OC(=O)CCC/C=C\C[C@@H]1[C@@H](CC[C@@H](O)CCc2ccccc2)[C@H](O)C[C@@H]1O` [LATANOPROST] yielded an Inhibition of 13.97%.
